Experimental data from PubChem BioAssay (EPA / NIEHS).
“And” between values parts separate entries of the source, which are not always exact repeats. Equal entries are not always repeated. Some compounds were tested as several samples or in several runs, with calls that do not always agree. The source made the active and inactive calls. Rule for the calls: active = hit-call score of the fitted dose curve at least 0.9, where 1 is the maximum; inactive = score below 0.9.

read-out: growth arrest and DNA damage 45 (GADD45B), GADD45B (gene 4616); assay: LTEA_HepaRG_GADD45B: Life Technologies and Expression Analysis (LTEA) Assay for growth arrest and DNA damage 45 (GADD45B) using HepaRG (AID 2283461); details: mRNA level, 48 h; actives raise or lower the signal
Description: LTEA_HepaRG is a cell based, multiplexed-readout assay that uses HepaRG, a human liver cell line, with measurements taken at 48 hours after chemical dosing on a 96-well plate.LTEA_HepaRG_GADD45B is one of 102 assay component(s) measured in the LTEA HepaRG cell culture assay. It is a marker of Cell proliferation, survival, death.Data from the assay component LTEA_HepaRG_GADD45B was analyzed into 1 endpoint. This assay endpoint, LTEA_HepaRG_GADD45B, was analyzed with bidirectional fitting relative to DMSO as the negative control and baseline of activity. Using a type of inducible reporter, measures of mRNA induction for gain or loss-of-signal activity can be used to understand regulation of transcription factor activity. To generalize the intended target to other relatable targets, this assay endpoint is annotated to the mutagenicity response intended target family, where the subfamily is Cell proliferation, survival, death.
A total of 1060 chemcials from the ToxCast library were tested in eight-point concentration-response experiments. Cell culture and cytotoxicity assays were conducted at Thermo Fisher Scientific's Custom Services facility (Madison, WI). A single lot of human HepaRG cells (Thermo Fisher Scientific, Frederick, MD) was used for the cell culture experiments. 96-well format collagen type I coated plates of human HepaRG cells were prepared using established methods. Briefly, cryopreserved HepaRG cells were thawed, plated at a density of approximately 100,000 cells/well in HepaRG Thaw, Plate, and General Purpose media (HPRG770, Thermo Fisher Scientific), and incubated for 48 hours. 0.5% DMSO was selected as vehicle control to balance the requisite need of DMSO in HepaRG cultures to maintain differentiation (for example, baseline metabolism, proportions of hepatocytes vs. cholangiocytes), while enabling further hepatic receptor pathway activation (for example, PXR and CAR) in response to chemical exposure. 48 hours after plating, the culture medium was replaced with HepaRG Serum-Free Incudtion Media. Cells were exposed to each test chemical in duplicate and maintained in CO2 incubators for another 48 hours. Chemical plates were thawed to room temperature and 200x concentrations of treatment groups were prepared. 8-point conentration-reponse curves were made with the highest exposure at 100 uM, followed by half-log dilutions, all in 0.5% DMSO. Each test plate contained variouse controls, induction positive controls (1mM phenobarbital), cytotoxicity positive controls ([…] aflatoxin B1), vehicle controls (0.5% DMSO), and total lysis controls (0.5% DMSO). Cell morphology images were taken using an Essen IncuCyte FLR automated microscope, with six 96-well plates imaged in about 24 minutes. Images were captured and exported and JPEG files. Spent culture media was transfered to black-well plates for the LDH assay, and remaining media was sorted at -80 C for later use. Cells were treated with RLT buffer and frozen until shipped for gene expression analysis. Total RNA was isolated from the cell suspension in 75 uL of Buffer RLT (Qiagen, Germantown, MD 20874) by Quintiles/Expression Analysis (Durham, NC) using a custom isolation procedure. Total RNA from each plate well was transferred to a preamplification plate. Fluidigm's 96.96 Dynamic ArrayTM (Fluidigm, Amsterdam, the Netherlands) technology was used for gene expression analyses by quantitative reverse transcription polymerase chain reaction (qRT-PCR, performed by Quintiles/Expression Analysis, Durham, NC)89. Standard TaqManTM Assays (Applied Biosystems/ThermoFisher Scientific, Foster City, CA) were used to assess the expression of 93 genes selected based on their selectivity and sensitivity to important hepatic receptors known to be modulated by environmental chemicals; importance in human hepatocyte functionality; and hepatotoxicity. […]

Row | Compound | outcome | AC50
1 | CS/C(C)=N/OC(=O)N(C)SN(C)C(=O)O/N=C(\C)SC | inactive | –
2 | C=CCC1=C(C)C(OC(=O)C2C(C=C(C)C)C2(C)C)CC1=O (stereo not given) | inactive | –
3 | CC1=C(C(=O)Nc2ccccc2)SCCO1 | – | 50 µM (active)
4 | COC(=O)C=C(C)OP(=O)(OC)OC | inactive | –
5 | COC(=O)C(C)Oc1ccc(Oc2ccc(Cl)cc2Cl)cc1 (stereo not given) | inactive | –
6 | O=C(O)COc1nc(Cl)c(Cl)cc1Cl | inactive | –
7 | CCCCNC(=O)n1c(NC(=O)OC)nc2ccccc21 | inactive | –
8 | CCCCOC(=O)c1ccccc1C(=O)OCCCC | inactive | –
9 | CC(C)(C)c1ccc(CSc2cnn(C(C)(C)C)c(=O)c2Cl)cc1 | inactive | –
10 | CN(C)C(=S)SSC(=S)N(C)C | inactive | –
11 | Cc1c(F)c(F)c(COC(=O)C2C(/C=C(\Cl)C(F)(F)F)C2(C)C)c(F)c1F (stereo not given) | inactive | –
12 | OC(c1ccc(Cl)cc1)(c1cncnc1)c1ccccc1Cl (stereo not given) | – | 66.2 µM (active)
13 | CC(C)C1(C)N=C(c2nc3ccccc3cc2C(=O)O)NC1=O (stereo not given) | inactive | –
14 | Fc1ccc(Oc2ccnc3cc(Cl)cc(Cl)c23)cc1 | inactive | –
15 | C=CCC1=C(C)[C@@H](OC(=O)[C@@H]2[C@@H](C=C(C)C)C2(C)C)CC1=O | inactive | –
16 | CCCN(CCC)c1c([N+](=O)[O-])cc(S(N)(=O)=O)cc1[N+](=O)[O-] | inactive | 93.5 µM (active) and 93.2 µM (active)
17 | CCc1nn(C)c(C(=O)NCc2ccc(C(C)(C)C)cc2)c1Cl | inactive | –
18 | COP(=S)(OC)Oc1nc(Cl)c(Cl)cc1Cl | inactive | –
19 | CCCCC(CC)COC(=O)c1ccccc1C(=O)OCC(CC)CCCC (stereo not given) | inactive | –
20 | CCOC(=O)CC(SP(=S)(OC)OC)C(=O)OCC (stereo not given) | inactive | –

Row | Compound | outcome | AC50
21 | CCCC1COC(Cn2cncn2)(c2ccc(Cl)cc2Cl)O1 (stereo not given) | inactive | –
22 | COC(=O)N(OC)c1ccccc1COc1ccn(-c2ccc(Cl)cc2)n1 | inactive | –
23 | N#Cc1nn(-c2c(Cl)cc(C(F)(F)F)cc2Cl)c(N)c1S(=O)C(F)(F)F (stereo not given) | – | 90.7 µM (active)
24 | CCCCNC(=O)OCC#CI | inactive | –
25 | CC1COC(Cn2cncn2)(c2ccc(Oc3ccc(Cl)cc3)cc2Cl)O1 (stereo not given) | – | 9.92 µM (active)
26 | N#CC(CCc1ccc(Cl)cc1)(Cn1cncn1)c1ccccc1 (stereo not given) | inactive | –
27 | COP(N)(=O)SC (stereo not given) | inactive | –
28 | COc1ccc(C(c2ccc(OC)cc2)C(Cl)(Cl)Cl)cc1 | – | 61.8 µM (active)
29 | CC(C)Oc1cc(-n2nc(C(C)(C)C)oc2=O)c(Cl)cc1Cl | – | 4.73 µM (active)
30 | C=CC1(C)OC(=O)N(c2cc(Cl)cc(Cl)c2)C1=O (stereo not given) | inactive | –
31 | CNC(=S)S | inactive | –
32 | Oc1ccccc1-c1ccccc1 | inactive | –
33 | CON(C)C(=O)Nc1ccc(Cl)c(Cl)c1 | inactive | –
34 | COc1nc(NC(C)C)nc(NC(C)C)n1 | inactive | –
35 | CO/C=C(/C(=O)OC)c1ccccc1Oc1cc(Oc2ccccc2C#N)ncn1 | – | 94.1 µM (active) and 82.7 µM (active) and 84.7 µM (active)
36 | Cc1cc(Cl)ccc1OCC(=O)O | inactive | –
37 | CCNc1nc(Cl)nc(NC(C)C)n1 | inactive | –
38 | CC(Oc1ccc(Cl)cc1Cl)C(=O)O (stereo not given) | inactive | –
39 | O=C(O)c1nc(Cl)ccc1Cl | inactive | –
